Only some compounds are listed: those with a hit (about 1.6% of all), similar ones and a draw of the others.
KCNQ2 pot: enhances the rat KCNQ2 potassium channel. AID 2239. hit rate 0.54% among 310,000. O88943. CHO-K1 KCNQ2, FluxOR thallium flux fluorescence; stronger effect = higher value. B-score at 10 µM;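 active = fluorescence ratio B-score at least 3 SD of library B-scores, with initial fluorescence B-score within 3 of them, cut at about 5.3 in these data; same plate scores as AID 2156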;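 also: B-score of peak minus minimum over baseline fluorescence ratio after K+ and Tl+ stimulus; positive B-score means potentiation of KCNQ2 with more thallium influx and brighter signal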
Target sequence (O88943 whole entry, looked up): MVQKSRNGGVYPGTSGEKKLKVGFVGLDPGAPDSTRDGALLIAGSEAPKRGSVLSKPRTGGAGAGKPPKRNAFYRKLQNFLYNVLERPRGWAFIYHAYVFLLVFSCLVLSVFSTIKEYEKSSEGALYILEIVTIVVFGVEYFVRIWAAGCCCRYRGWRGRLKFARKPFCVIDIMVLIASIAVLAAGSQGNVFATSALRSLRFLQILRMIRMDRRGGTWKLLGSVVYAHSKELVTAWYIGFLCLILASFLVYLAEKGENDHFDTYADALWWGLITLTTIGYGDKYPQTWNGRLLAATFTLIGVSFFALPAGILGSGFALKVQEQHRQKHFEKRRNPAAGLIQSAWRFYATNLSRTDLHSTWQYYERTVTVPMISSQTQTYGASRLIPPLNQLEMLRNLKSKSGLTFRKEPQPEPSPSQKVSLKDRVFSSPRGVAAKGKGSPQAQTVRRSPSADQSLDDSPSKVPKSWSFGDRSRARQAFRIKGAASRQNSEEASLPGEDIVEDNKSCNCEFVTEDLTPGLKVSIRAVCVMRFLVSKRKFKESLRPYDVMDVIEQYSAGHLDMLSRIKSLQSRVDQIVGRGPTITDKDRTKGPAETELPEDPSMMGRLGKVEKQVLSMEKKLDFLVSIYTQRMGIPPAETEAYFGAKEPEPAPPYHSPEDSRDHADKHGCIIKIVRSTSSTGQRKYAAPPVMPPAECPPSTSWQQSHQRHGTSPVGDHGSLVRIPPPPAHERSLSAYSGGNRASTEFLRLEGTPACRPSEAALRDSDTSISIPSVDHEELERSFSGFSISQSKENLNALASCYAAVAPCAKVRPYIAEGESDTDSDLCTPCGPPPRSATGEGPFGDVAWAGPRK
KCNQ2 inh: inhibitors of rat KCNQ2 potassium channel; O88943; CHO-K1 KCNQ2, FluxOR thallium flux, 20 min; stronger effect = lower value; B-score at 10 µM; hit rate 1.1% among 310,000;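 active = fluorescence ratio B-score at most minus 3 library SDs, with starting brightness B-score within 2 library SDs, cut at about -5.5 in these data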
* marks the source's active call; other numbers are inactive results; i = inactive; . = no result given.

SMILES	KCNQ2 pot	KCNQ2 inh
O=C(CSCc1ccc(Br)cc1)NCCc1ccccc1	-5.5	-5.5*
COc1ccc(C(CNC(=O)c2oc3cc(Br)ccc3c2C)N2CCCCC2)cc1 (stereo not given)	.	i
CCCCn1c(N)c(N(CCOC)C(=O)COC(=O)COc2c(C)cc(C)cc2C)c(=O)[nH]c1=O	0.17	i
O=C(COc1cccc(Br)c1)N/N=C1\CCCc2ccccc21	.	i
CCC(C)NC(=O)CCc1c(C)nc2c(c(C)nn2-c2ccccc2)c1C (stereo not given)	1.9	i
COc1ccccc1-n1c(SCC(=O)NCc2ccc3c(c2)OCO3)nc2cc([N+](=O)[O-])ccc21	.	i
CC(NCc1ccc(F)cc1)C(=O)Nc1cc(S(=O)(=O)N2CCCCC2)ccc1Cl (stereo not given)	.	i
CCCCS(=O)(=O)/C=C\C=C/S(=O)(=O)CCCC	6.7*	i
Fc1ccc(NC(=S)Nc2nccs2)cc1	7.3*	i
CC(OC(=O)c1ccccc1)C(=O)NCCC1=CCCCC1 (stereo not given)	1.2	i
COc1ccc2c(C)c(C(=O)N3CCN(Cc4ccccc4)CC3)oc2c1	-6.2	-6.2*
CC(C)OC(=O)/C(=C\c1ccccc1)NC(=O)c1ccccc1	-5.6	-5.6*
Cc1cc(N/N=C2\CC(C)CC(C)(C)C2)nc2ccccc12 (stereo not given)	-5.6	-5.6*
COc1ccc(OCCNC2CCCC2)cc1	1.1	i
COc1ccccc1C(=O)Nc1ccccc1N1CCOCC1	.	i
O=[N+]([O-])c1ccc(C2(O)CN(c3ccccc3)C3=[N+]2CCS3)cc1 (stereo not given)	-6.5	-6.5*
COc1cccc(-c2nc(CS(=O)(=O)CC(=O)NCc3ccccc3)c(C)o2)c1	-5.9	-5.9*
CC(=O)c1ccc(-c2cccc(-c3nc4ccccn4c3NC3CCCCC3)c2)cc1	-5.8	-5.8*
CC(C)(C)c1ccc(CSc2nnc(-c3ccccn3)n2Cc2ccco2)cc1	-5.6	-5.6*
CC(C)N(Cc1ccccc1)C(=O)CCc1ccccc1	.	i
Cc1cc(C)nc(SCC(=O)Nc2nc(-c3ccccc3)c(-c3ccccc3)o2)n1	0.07	i
Cc1ccc(NC(=O)C(C)N2C(=O)c3ccccc3C2=O)cc1C (stereo not given)	.	i
COc1ccc2c(ccn2S(=O)(=O)c2ccccc2)c1	.	i
N#CC(c1ccccc1)(c1ncc(C(F)(F)F)cc1Cl)N1CCOCC1 (stereo not given)	-7	-7*
NC1=NC(=O)/C(=C/c2cn(Cc3ccccc3)c3ccccc23)S1	.	i
SMILES	KCNQ2 pot	KCNQ2 inh
CC(=O)N/N=C(\N)c1nonc1N	0.94	i
COc1cccc(NC(=S)N2c3ccccc3CC2C)c1 (stereo not given)	1.6	i
CCOc1ccc(Br)cc1C1=NN(C(C)=O)C(c2ccc([N+](=O)[O-])s2)O1 (stereo not given)	.	i
COc1ccc(OCC(=O)Nn2c(-c3ccc(C)cc3)nc3ccccc3c2=O)cc1	.	i
COc1cccc(C(=O)N2CCC(n3nccc3NC(=O)CCOc3ccccc3)CC2)c1	0.79	i
CCC(C)c1ccccc1NC(=O)Cc1coc2cc3c(cc12)CCC3 (stereo not given)	7.7*	i
CCOc1ccc2nc(SCC(=O)NC3CCCCC3)[nH]c2c1	0.51	i
CC(C)C(=O)N1CCN(c2ccccc2NC(=O)c2cccc3ccccc23)CC1	-7.3	-7.3*
CCC(=O)Nc1nnc(S(=O)(=O)N(C)c2cc(C)cc(C)c2)s1	.	i
Cc1cccc(NC(=O)NCCCCc2ccccc2)c1	.	i
COc1ccccc1CNC(=O)C1CCCN(S(=O)(=O)c2ccc3c(c2)CC(C)N3C(C)=O)C1 (stereo not given)	-6.9	-6.9*
CN(C)c1cccc(C(=O)Nc2nnc(Cc3ccccc3)s2)c1	.	i
O=C1C2C(c3ccccc3)CC=CC2[C@H](c2ccc(C(F)(F)F)cc2)N1Cc1ccccc1 (stereo not given in full)	-7.8	-7.8*
C/C(=C\C(=S)Nc1ccccc1)Nc1ccc2ccccc2c1	-6.3	-6.3*
CCOC(=O)c1nnn(CC(=O)N2N=C(c3ccccc3)CC2c2ccccc2)c1C(=O)OCC (stereo not given)	0.62	i
Cc1ccc(OCC(=O)N(c2ccccn2)C2CCCCC2)c(C)c1	-6.4	-6.4*
O=C(Nc1ncccc1O)c1ccc(S(=O)(=O)Nc2ccccc2)cc1	.	i
CS(=O)(=O)N(CC(=O)N1CCN(C(c2ccccc2)c2ccccc2)CC1)C1CCCCC1	2.1	i
O=C(COC(=O)CCC(=O)c1cccs1)NCc1ccc(Cl)cc1	0.13	i
COc1ccccc1C(=O)OCCNC(=O)Cn1cnc2c1c(=O)n(C)c(=O)n2C	0.46	i
CCCCCCCC(=O)N/N=C/c1ccc([N+](=O)[O-])o1	8.2*	i
O=c1[nH]c2ccccc2c(O)c1-c1cc2ccccc2oc1=O	.	i
O=C(Cc1ccc([N+](=O)[O-])cc1)N/N=C/c1ccc([N+](=O)[O-])o1	.	i
CCCC1(C(=O)OC)NC(c2ccc(OC)cc2OC)C2C(=O)N(c3cccc(C(C)=O)c3)C(=O)C21 (stereo not given)	-5.9	-5.9*
c1cc2cc(-c3c(-c4ccc5c(c4)OCO5)noc3-c3ccsc3)ccc2[nH]1	.	i
SMILES	KCNQ2 pot	KCNQ2 inh
O=[N+]([O-])c1cc(Cl)ccc1N1CCN(c2cccc(C(F)(F)F)c2)CC1	-6.2	-6.2*
Cc1ccc(CNC(=O)C2CCN(S(=O)(=O)c3ccc(Br)s3)CC2)cc1	.	i
O=C1COc2ccc(S(=O)(=O)Nc3ccc(F)cc3)cc2N1	0.79	i
OCCNCc1ccc(-c2ccccc2)cc1	1	i
CNC(=S)Nc1sc2c(c1C(=O)OC)CCC2	5.6*	i
COc1ccc(C(CNC(=O)c2ccccc2SC)N(C)C)cc1 (stereo not given)	0.31	i
CN(C)c1ccc(CN(C(=O)c2ccccc2Br)C2CCS(=O)(=O)C2)cc1 (stereo not given)	0.47	i
CN(C)c1ccc(C=NC(CO)C(O)c2ccc([N+](=O)[O-])cc2)cc1 (stereo not given)	.	i
CC1CCCN(C(=O)Cn2nnc(-c3ccc([N+](=O)[O-])cc3)n2)C1 (stereo not given)	.	i
Cc1cc(Cl)n2c(nc3cc(F)c(F)cc32)c1C#N	-13	-13*
Cc1nn(C(C)(C)C)c(OC(=O)c2cccs2)c1Sc1ccccc1	-8	-8*
Cc1cccn2c(CN(C)CC3Cc4ccccc4O3)c(C(=O)N3CCCCC3)nc12 (stereo not given)	0.25	i
Cc1cccc(NC(=O)CCNS(=O)(=O)c2ccc3[nH]c(=O)oc3c2)c1	0.48	i
O=C(NNc1cc(N2CCOCC2)nc(N2CCOCC2)n1)c1ccc(Cl)c(Cl)c1	3.1	i
Cc1noc(C)c1CSc1ncnc2sc3c(c12)CCCCC3	5.5*	i
CC1=C(/C=C/C(=O)O)C(C)(C)CCC1	0.54	i
COc1ccc(NC2=Nc3cccc4cccc2c34)cc1OC	.	i
